# Test results: PubChem BioAssay (Tox21)
# “And” between values parts separate entries of the source, which are not always exact repeats. Equal entries are not always repeated. Records with an inconclusive call do not appear. A call without a number means that no potency is given here. Values without a mark were called inactive. The source made the active and inactive calls. Calls come from the whole dose curve; as a rule, active = well fitted curve in the direction sought with a large enough effect in the repeat runs; inconclusive = weak or mixed curves; inactive = no such curve, though single readings can be large; an effect the other way counts as inactive or inconclusive.
# Assays:
# [1] = qHTS RealTime-Glo MT Cell Viability Assay in HEK293 cells - 16 hour (AID 1224872); note: nearly all actives have a fitted effect of over 50% in size; note: potency is the fitted concentration of half-maximal effect; for activity change, negative = cytotoxicity: top concentration of the series differs between compounds
# In short: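 Nonlytic real-time viability readout: viable cells convert prosubstrate to NanoLuc substrate, giving luminescence proportional to live cell number. HEK293, 600 cells/well, compound added after 5 h, continuous culture at 37 C.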
# [2] = qHTS RealTime-Glo MT Cell Viability Assay in HepG2 cells - 8 hour (AID 1224873); note: nearly all actives have a fitted effect of over 55% in size; note: potency is the fitted concentration of half-maximal effect
# In short: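 Real-time viability: cells seeded at 600 per well together with NanoLuc and cell-permeant prosubstrate, compounds added after 5 h incubation. Luminescence tracked at 0, 8, 16, 24, 32 and 40 h of exposure.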
# [3] = qHTS RealTime-Glo MT Cell Viability Assay in HEK293 cells - 40 hour (AID 1224874); settings: RealTime-Glo luminescence; max response: hits give low values; note: nearly all actives have a fitted effect of over 50% in size; note: potency is the fitted concentration of half-maximal effect
# In short: (§1)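 Luminescence readout at each listed time point; HEK293, 600 cells/well, RealTime-Glo MT reagent added with cells; compounds pinned (23 nL in DMSO) after 5 h at 37 C; continuous culture at 37 C.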
# [4] = A CellTox Green Cytotoxicity Assay to monitor cytotoxicity in HEK293 cells - 24 hour (AID 1224875); note: nearly all actives have a fitted effect of over 45% in size; note: potency is the fitted concentration of half-maximal effect; for activity change: series mostly up to about 77 µM
# In short: (§2)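 Read-out: fluorescence of a cell-impermeant cyanine dye staining DNA of dead cells, proportional to cytotoxicity. HEK293, 600 cells/well with reagent, compound (23 nL DMSO) added after 5 h; reads at 0, 8, 16, 24, 32, 40 h.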
# [5] = A CellTox Green Cytotoxicity Assay to monitor cytotoxicity in HepG2 cells - 16 hour (AID 1224876); note: nearly all actives have a fitted effect of over 45% in size; note: potency is the fitted concentration of half-maximal effect
# In short: (§3)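 HepG2, 600 cells/well premixed w/ CellTox Green; 5 h settle, 37 C/5% CO2; pintool cpd add (DMSO); 37 C, 40 h; fluorescence read at 0, 8, 16, 24, 32, 40 h.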
# [6] = qHTS RealTime-Glo MT Cell Viability Assay in HepG2 cells - 32 hour (AID 1224877); note: nearly all actives have a fitted effect of over 55% in size; note: potency is the fitted concentration of half-maximal effect
# In short: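 Luminescence read-out: viable HepG2 cells reduce a prosubstrate to a NanoLuc substrate, giving a signal proportional to live cell number. Reads taken at 0, 8, 16, 24, 32 and 40 h of compound exposure at 37 C.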
# [7] = A CellTox Green Cytotoxicity Assay to monitor cytotoxicity in HepG2 cells - 24 hour (AID 1224878); note: nearly all actives have a fitted effect of over 45% in size; note: potency is the fitted concentration of half-maximal effect
# In short: as §3
# [8] = A CellTox Green Cytotoxicity Assay to monitor cytotoxicity in HepG2 cells - 40 hour (AID 1224879); note: nearly all actives have a fitted effect of over 40% in size; note: potency is the fitted concentration of half-maximal effect
# In short: as §3
# [9] = qHTS RealTime-Glo MT Cell Viability Assay in HEK293 cells - 0 hour (AID 1224880); note: top concentration of the series differs between compounds; nearly all actives have a fitted effect of over 45% in size
# In short: as §1
# [10] = A CellTox Green Cytotoxicity Assay to monitor cytotoxicity in HEK293 cells - 40 hour (AID 1224871)
# In short: as §2
smiles,measurement,setting,value
O=[N+]([O-])c1ccccc1Nc1ccccc1,Potency,[1],inactive
same,Potency,[2],inactive
same,max response,[3],0.685%
same,Potency,[4],inactive
same,Potency,[5],inactive
same,Potency,[6],inactive
same,Potency,[7],inactive
same,Potency,[8],inactive
CC(NN)c1ccccc1 (stereo not given),"activity change, negative = cytotoxicity",[1],0.13% [at 15.8 µM]
same,"viability change, negative = cytotoxic",[2],-0.527% [at 15.8 µM]
same,max response,[3],2.41%
same,activity change,[4],"-7.33% [at 15.8 µM, hits give high values]"
same,cytotoxicity increase,[5],-2.37% [at 15.8 µM]
same,"activity change, negative = cytotoxic",[6],1.72% [at 15.8 µM]
same,cytotoxicity,[7],-5.39% [at 15.8 µM]
same,cytotoxicity increase,[8],0.373% [at 15.8 µM]
same,"activity change, negative = cytotoxicity",[9],-4.11% [at 15.8 µM]
CCCC(=O)OC[C@@H](OC(=O)CCC)[C@@H](OC(=O)CCC)[C@H](Cn1c2nc(=O)[nH]c(=O)c-2nc2cc(C)c(C)cc21)OC(=O)CCC,Potency,[10],21.3 µM (active)
same,max response,[3],-24.9%
same,Potency,[4],21.3 µM (active)
same,Potency,[5],19 µM (active)
same,Potency,[7],21.3 µM (active)
same,Potency,[9],inactive
CCCC(c1cc(C(C)(C)C)c(O)cc1C)c1cc(C(C)(C)C)c(O)cc1C,Potency,[1],24.8 µM (active)
same,Potency,[2],39.4 µM (active)
same,Potency,[3],17.6 µM (active)
same,Potency,[4],55.6 µM (active)
same,Potency,[5],44.2 µM (active)
same,Potency,[6],35.1 µM (active)
same,Potency,[7],39.4 µM (active)
NC(=O)NS(=O)(=O)c1ccc(N)cc1,Potency,[1],inactive
same,Potency,[2],inactive
same,max response,[3],2.7%
same,Potency,[4],inactive
same,Potency,[5],inactive
same,Potency,[6],inactive
same,Potency,[7],inactive
same,Potency,[8],inactive
same,Potency,[9],inactive
Cc1c(C)c2c(c(C)c1OC(=O)CCC(=O)O)CC[C@@](C)(CCC[C@H](C)CCC[C@H](C)CCCC(C)C)O2,Potency,[1],inactive
same,Potency,[2],inactive
same,Potency,[4],inactive
same,Potency,[5],inactive
same,Potency,[6],55.6 µM (active)
CCOC(=O)O[C@]1(C(=O)OCCl)CC[C@H]2[C@@H]3CCC4=CC(=O)C=C[C@]4(C)[C@H]3[C@@H](O)C[C@@]21C,Potency,[1],inactive
same,Potency,[2],inactive
same,Potency,[4],inactive
same,Potency,[5],inactive
same,Potency,[6],inactive
same,Potency,[7],inactive
same,Potency,[8],inactive
CCc1cc(Cc2cc(CC)cc(C(C)(C)C)c2O)c(O)c(C(C)(C)C)c1,Potency,[1],13.8 µM (active)
same,Potency,[2],49 µM (active)
same,Potency,[3],21.9 µM (active)
same,Potency,[6],49 µM (active)
same,Potency,[9],inactive
O=C(N/N=C/c1ccccc1O)c1ccncc1,Potency,[1],inactive
same,Potency,[2],inactive
same,Potency,[4],inactive
same,Potency,[5],inactive
same,Potency,[6],inactive
same,Potency,[7],inactive
same,Potency,[8],inactive
same,Potency,[9],inactive
CCCCN(CCCC)c1ccc(C(=O)c2ccccc2C(=O)O)c(O)c1,Potency,[1],inactive
same,Potency,[2],inactive
same,max response,[3],-24.6%
same,Potency,[5],inactive
same,Potency,[6],inactive
same,Potency,[9],inactive
CC1(C)CCC(C)(C)c2cc(C(=O)Nc3ccc(C(=O)O)cc3)ccc21,Potency,[1],inactive
same,Potency,[2],inactive
same,max response,[3],-14.6%
same,Potency,[6],inactive
COc1c(C)c2c(c(O)c1C/C=C(\C)CCC(=O)O)C(=O)OC2,Potency,[1],inactive
same,Potency,[2],inactive
same,Potency,[4],inactive
same,Potency,[5],inactive
same,Potency,[6],inactive
same,Potency,[7],inactive
same,Potency,[8],inactive
CCCCCCCCCCCCCCCC(=O)OC[C@H](O)[C@H]1OC(=O)C(O)=C1O,Potency,[1],inactive
same,Potency,[2],inactive
same,max response,[3],-4.9%
same,Potency,[5],inactive
same,Potency,[6],inactive
same,Potency,[7],inactive
same,Potency,[8],inactive
[Cl][Au]([Cl])[Cl],Potency,[1],4.9 µM (active)
same,Potency,[2],49 µM (active)
same,Potency,[3],3.09 µM (active)
same,Potency,[4],21.9 µM (active)
same,Potency,[5],21.9 µM (active)
same,Potency,[6],9.77 µM (active)
same,Potency,[7],13.8 µM (active)
same,Potency,[9],inactive
O=C(Oc1cccc2cccnc12)c1ccccc1,Potency,[1],inactive
same,Potency,[2],inactive
same,max response,[3],-33.8%
same,Potency,[4],inactive
same,Potency,[8],477 nM (active)
same,Potency,[9],inactive
c1cc(C(c2ccc(OCC3CO3)cc2)c2ccc(OCC3CO3)cc2)ccc1OCC1CO1 (stereo not given),Potency,[1],inactive
same,Potency,[2],inactive
same,Potency,[4],inactive
same,Potency,[5],inactive
same,Potency,[7],inactive
same,Potency,[8],inactive
same,Potency,[9],inactive
Nc1c(Cl)cc(Cl)cc1Cl,Potency,[1],inactive
same,Potency,[2],inactive
same,max response,[3],-15.4%
same,Potency,[5],inactive
same,Potency,[6],inactive
same,Potency,[7],inactive
same,Potency,[9],inactive
CSc1ccc2c(c1)C(N1CCN(C)CC1)Cc1ccccc1S2 (stereo not given),Potency,[1],inactive
same,Potency,[2],inactive
same,Potency,[5],26.8 µM (active)
same,Potency,[6],23.9 µM (active)
same,Potency,[7],23.9 µM (active)
same,Potency,[8],23900 nM (active)
C=CC(=O)OCC(CO)(COC(=O)C=C)COC(=O)C=C,Potency,[1],5.51 µM (active)
same,Potency,[3],3.48 µM (active)
same,Potency,[4],43.6 µM (active)
same,Potency,[5],inactive
same,Potency,[6],12.3 µM (active) and 17.4 µM (active)
same,Potency,[7],9.81 µM (active)
same,Potency,[8],11 µM (active) and 24.5 µM (active)
same,Potency,[9],inactive
